A selection: hits, their analogues and other compounds. The true share with any hit is near 3.9%.
C8 TRAIL sens – caspase-8 TRAIL sensitization. AID 624354. NB7+C8 cells + TRAIL, ATPlite viability luminescence. inhibition (viability loss, TRAIL sensitization), % at 10 µM. 1% of 360,000 active;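 active = compounds causing at least 50% loss of cell viability in the single-dose screen, relative to plate controls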
HIF-2a inh – HIF-2a inhibition; 0.72% of 360,000 active; inhibition, % at 18.8 µM; 786-0 RCC cells HIF-2a reporter, luciferase luminescence, overnight;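 active = inhibition of the luminescence signal of 40% or more relative to plate controls, in a single-dose primary screen at 18.75 µM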
TROY signal inh – blocks TROY-dependent signaling in reporter cells. Q293 LMP1-TROYcd NF-kB luciferase reporter, 4 h. inhibition, % at 10 µM. AID 1347056. 0.98% of 360,000 active;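 active = compounds whose plate-normalised and pattern-corrected inhibition of the luciferase reporter signal at the single screening dose is 50% or more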
TWEAK-Fn14 inh – blocks TWEAK-Fn14 interaction in a reporter cell assay | inhibition, % at 10 µM | 2% of 360,000 active | TWEAK-stimulated Fn14 reporter cells, luciferase luminescence, 8 h; in the data active = inhibition above about 50%
aSyn UTR inh – MLPCN primary screen, SNCA 5' untranslated region | alpha-synuclein 5'UTR reporter, inhibitor activity | inhibition, % (tested at 7.5 µM) | 0.82% of 300,000 active | AID 1813; in the data active = inhibition above about 60%;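 also: H4 neuroglioblastoma cells stably carrying SNCA 5'UTR luciferase fusion; 0% = DMSO wells and 100% = positive control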
HSP90 inh – inhibitors of HSP90 luciferase refolding in rabbit reticulocyte lysate; luciferase refolding luminescence, 3 h; inhibition, % at 5.6 µM; 0.91% of 290,000 active; AID 1789;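 active = inhibition above the screen-wide mean plus 3 SD, computed separately per campaign, cut at about 16% in these data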;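 also: 0% = DMSO wells and 100% = 60 µM geldanamycin wells; inhibitors lower the luminescence because luciferase stays unfolded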
Numbers without * were called inactive; nt = not tested or not shown.

SMILES	C8 TRAIL sens	HIF-2a inh	TROY signal inh	TWEAK-Fn14 inh	aSyn UTR inh	HSP90 inh
CCn1c2ccccc2c2cc(NC(=O)c3cc(OC)cc(OC)c3)ccc21	-18	24	1	-2	101*	1
C=CCSc1nc2ccccc2n1C(=O)/C=C/c1ccc(OC)c(OC)c1	31	-35	15	98*	-219	-2
CCN(CC)S(=O)(=O)c1cccc(C(=O)N/N=C/c2ccc(O)c(O)c2O)c1	47	9	4	-23	nt	-1
c1ccc(-c2noc(-c3ccc4c(c3)OCO4)n2)cc1	43	-98	13	45	11	-1
CCCOc1ccc(-c2cc3onc(-c4ccccc4)c3c(=O)n2C)cc1	39	-98	81*	89*	nt	nt
Cc1ccc([C@@H]2CC=C(C(=O)O)[C@H](c3ccc(C(C)(C)C)cc3)N2S(=O)(=O)c2ccc(C)cc2)cc1	13	3	65*	52*	nt	nt
COC(=O)C[C@H]1C=C[C@@H](NC(=O)Nc2c(C)noc2C)[C@@H](CO)O1	6	3	nt	nt	nt	nt
Cc1ccc(-c2nnc(NCc3nc4ccccc4[nH]3)c3ccccc23)cc1S(=O)(=O)N1CCOCC1	13	-9	5	66*	2	-2
Cc1cc(Cl)c2oc(C(=O)N3CCN(c4ccncc4)CC3)c(C)c2c1	16	22	-6	-1	90*	-1
CCCCN1C(=O)C(CC(=O)NC(c2ccccc2)c2ccccc2)CC(C(=O)N(C(C)C)C(C)C)=C1C (stereo not drawn)	1	3	-10	14	nt	nt
O=C(c1cccs1)N1CCN(Cc2nc(-c3ccccc3)no2)CC1	-4	-77	-18	4	nt	nt
CCOC(=O)C1CCN(S(=O)(=O)c2c(Cl)ccc3nonc23)CC1	41	92*	68*	75*	-309	-2
Cc1nc2ccc(NC(=O)c3ccc(S(=O)(=O)N(C)c4ccccc4)cc3)cc2s1	0	23	56*	58*	18	-5
CCCCNC(=O)C(NC(=O)Cc1cc(OC)cc(OC)c1)C(=O)c1ccccc1 (stereo not drawn)	-5	3	nt	nt	nt	nt
CSc1nc2c(cc1C#N)CCC2	-2	11	-1	22	-15	-2
Cc1c(Cc2ccccc2)sc(/N=C/c2ccc3ccccc3c2)c1C(N)=O	12	-180	-64	60*	nt	-2
N#Cc1cc2nc(O)c(O)nc2cc1[N+](=O)[O-]	-5	3	-13	14	nt	nt
CCc1ccc(OCC(=O)NC(NC(=S)Nc2ccccc2)C(Cl)(Cl)Cl)cc1 (stereo not drawn)	1	23	53*	74*	20	-1
COc1ccc(CNC(=O)c2c(C)oc3c2C(=O)c2ccccc2C3=O)cc1	94*	73*	56*	99*	103*	3
CN(C)C(=O)C[C@@H]1C=C[C@@H](NC(=O)C2CCC2)[C@@H](CO)O1	4	7	nt	nt	nt	nt
CCS(=O)CCSc1nc2ccccc2s1 (stereo not drawn)	1	-25	60*	80*	-9	4
Cc1ccc(-n2nnnc2-c2cnc(N3CCCC3)nc2C(F)(F)F)cc1	2	32	21	33	-3	-3
Cc1ccc(-c2nnc(-c3cccc4ccccc34)o2)cc1	53*	-218	-83	-20	nt	nt
CCCCCCCCNCCS(=O)(=O)NC1CCCCC1	-3	-10	2	-15	nt	nt
CC(=O)c1cccc(NC(=O)CN2C(=O)COc3ccc(S(=O)(=O)N4CCOCC4)cc32)c1	-18	7	8	17	73*	-3
SMILES	C8 TRAIL sens	HIF-2a inh	TROY signal inh	TWEAK-Fn14 inh	aSyn UTR inh	HSP90 inh
CC1(C)CC(=O)c2sc(NC(=O)c3ccccc3)nc2C1	nt	nt	nt	nt	-78	-2
CC(C)C[C@@H]1CN(CCCC[C@H]2CNC(=O)C(=O)N2CCC2CCCCC2)C(=O)C(=O)N1CCc1ccc(O)cc1	-5	-3	-11	5	nt	nt
O=C(O)c1ccccc1-c1ccc(/C=c2\sc3nc4cc(Br)cnc4n3c2=O)o1	-3	-23	19	75*	11	0
C[C@H](NC(=O)c1nc[nH]c1C(=O)N(C)CCO)c1ccccc1	2	8	-16	39	nt	nt
CN=C1S/C(=C\c2ccc(N3CCOCC3)cc2C)C(=O)N1C	-8	-18	-11	-13	-29	-4
NS(=O)(=O)c1ccc(-c2ccc(/C=N/Nc3ccc(C(=O)O)cc3)o2)cc1	6	11	16	50*	-52	10
COc1cc2c(cc1OC)C(CNC(=O)C=Cc1cc(OC)c(OC)c(OC)c1)C2 (stereo not drawn)	-3	16	7	-5	nt	nt
Cc1cccc(C(=O)OCC(=O)c2ccc3c(c2)OCCO3)c1O	36	-260	54*	13	nt	nt
Cc1cccc2sc(NNC(=O)c3ccc(S(=O)(=O)N4CCCC(C)C4)cc3)nc12 (stereo not drawn)	67*	10	46	63*	78*	8
CCS(=O)(=O)N1CCC(NC(=O)C(Cc2cccc(OC)c2OC)NC(C)=O)CC1 (stereo not drawn)	1	13	2	85*	4	2
CCCN(CCC)S(=O)(=O)c1ccc(C(=O)Nc2nnc(-c3cccc(OC)c3)o2)cc1	23	19	-7	17	70*	-4
CC[C@@H](NCCCn1ccc(NC(=O)OCc2ccccc2)nc1=O)c1ccccc1	-5	3	11	-10	nt	nt
CN(C)Cc1c(C(=O)N/N=C/c2cccc(OCc3ccc(F)cc3)c2)nnn1-c1nonc1N	-15	-47	14	29	-8	-2
O=C(Cc1cccs1)Nc1cccc(-c2nc3cc4ccccc4cc3[nH]2)c1	73*	-382	57*	74*	-92	3
CC1(C)SC(C)(C)N(C=O)C1C(=O)O (stereo not drawn)	-2	1	-9	-6	nt	nt
CCS(=O)(=O)c1cc([N+](=O)[O-])c(Sc2ccccc2NC(C)=O)s1	0	-84	68*	61*	-40	4
Nc1cccc2c1C(=O)N(C(=O)/C=C/c1cccc(F)c1)C2=O	-1	14	0	70*	-34	-1
Cc1ccc(S(=O)(=O)N2[C@@H](c3ccc(C(C)(C)C)cc3)C(C(=O)O)=CC[C@H]2c2ccc(Cl)cc2)cc1	16	13	88*	89*	nt	nt
COc1ccc(C(=O)c2ccc(Cl)cc2)c2ccccc12	3	14	1	17	17	0
Cc1cccc(-c2ccc3c(c2)C2CC3CCN2Cc2ccc3c(c2)OCO3)c1 (stereo not drawn)	9	-4	4	-18	nt	nt
CCN(c1ccccc1)S(=O)(=O)c1ccc(Oc2ccccc2C(C)=O)nc1	-7	14	8	5	nt	nt
CC(C)CC1NC(=O)c2cccnc2-n2c1nc1cc(F)ccc1c2=O (stereo not drawn)	-4	6	-25	5	nt	nt
CCOc1ccc(Nc2nc3cc(S(=O)(=O)N(CC)CC)ccc3o2)cc1	11	18	-3	-77	78*	3
O=C(O)CC(CCc1ccccc1)OC1OC(CO)C(O)C(O)C1O (stereo not drawn)	5	18	1	59*	nt	nt
CCOc1ccc(NC(=O)C2CCCN(S(=O)(=O)c3ccc4c(c3)C(C)(C)C(=O)N4C)C2)cc1 (stereo not drawn)	-13	-3	4	11	nt	nt

Source: PubChem BioAssay
